Pf Dd2 inh – inhibitors of Plasmodium falciparum Dd2 growth; P. falciparum Dd2 growth, SYBR Green, 72 h; Potency, µM (doses to about 28.9 µM), without a hit: at the highest dose activity, negative = inhibition, most hits filed as inhibitors; 120,000 compounds, 4.3% hits; AID 1347417; active = well fitted inhibition curve with a large enough effect;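 also: plate controls were DMSO vehicle for no effect and reference drug for full effect; nearly all actives have a fitted effect of over 65% in size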
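Infected erythrocytes (Dd2, 0.3% parasitemia, 2.5% hematocrit final) are added to compound in RPMI-1640/Albumax II medium, grown 72 h at 37C in low oxygen, then lysed with saponin/Triton-X containing SYBR Green and read by fluorescence.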
Active calls of the source: *; i = inactive; [ ] = remark or other dose. The full list was thinned out, with hits kept by preference. Potency is read from the fitted curve at half-maximal effect.

SMILES | Pf Dd2 inh
CCOC(=O)c1cc(S(=O)(=O)N2CCN(c3cccc(OC)c3)CC2)[nH]n1 | -17%
CC(C)CCN1CCOc2cc(C(=O)Nc3ccccc3)ccc2C1 | -14%[44.1 µM]
Cc1cccc(NC(=O)N2CCc3c(c4ccccc4n3C)C2)c1C | i
COCC1CN(C)CC12CCN(Cc1ccncc1)CC2 (configuration not stated) | 13%
Cc1ccc(CCNC(=O)C2CCCN(c3nnc(C)c4c(C)n(-c5ccccc5)nc34)C2)cc1 (configuration not stated) | 53%[5.79 µM]
CCC(=O)N1CCC(n2c(C)cnc2-c2ccncc2)CC1 | 10%
Cn1nccc1C(=O)N1CCCC(c2nc(-c3ccccc3)no2)CCNC(=O)CC1 (configuration not stated) | i
C=CCc1cc(-c2c(-c3ccccc3)ncn2CCOCCO)cc(OC)c1O | 6.3µM*
CNCC(=O)N1CCCC(N2CCN(Cc3ccc4c(c3)OCO4)CC2)C1 (configuration not stated) | -4%
CCOc1ccc(CNCc2c(C(=O)O)n(Cc3ccc(OC)cc3)c3ccccc23)cc1 | 10µM*
COc1ccc(C(=O)c2cn(Cc3ccccc3OC)c3cc4c(cc3c2=O)OCO4)cc1 | -3%
O=C(CC1CCCCN(Cc2ccccc2)C1=O)N1CCN(c2ccc(F)cc2)CC1 (configuration not stated) | 11µM*
COc1ccc(C(=O)N2CCN(C(=O)c3nnn4c3COC(c3ccccc3)C4)CC2)cc1F (configuration not stated) | -7%
Cc1noc(C)c1Cc1ccc(C(=O)NC2CCc3nnc(C)n3CC2)o1 (configuration not stated) | 2%
CCC(CC)CN1CC2(CCN(C(=O)c3cnc(NC)nc3)CC2)OC1=O | 9%
COCCN1CCCC1c1nc(C2CN(C(=O)c3ncccc3C)C2)no1 (configuration not stated) | i
COc1ccccc1C(=O)Nc1ccc(-c2nc3cc(C)cc(C)c3o2)cc1 | 3%
Cc1cn2nc(-c3nc(C4CCCN(C(=O)c5sccc5C)C4)no3)cc2c(=O)[nH]1 (configuration not stated) | 4.5µM*
O=C(COc1ccccc1)N1CCC(O)(c2csc(CN3CCc4ccccc4C3)n2)CC1 | -8%
COCCc1nn2c(=O)cc(COC(=O)C(c3ccccc3)c3ccccc3)nc2s1 | 1.3µM*
Cc1nc2c(c(-c3ccc(O)cc3)n1)CN(C(=O)c1ccccc1)CC2 | i
COc1ccccc1C(=O)N1CCCn2nc(C)c(-c3ccccc3-c3ccccc3)c21 | -17%[44.1 µM]
O=C1CCCCC(C(=O)O)N1 (configuration not stated) | 9%
Cc1noc(-c2cn(C3CCN(C(=O)COc4ccccc4)CC3)nn2)n1 | i
Cc1ccccc1CSc1nc2cccnc2n1Cc1ccc(C(=O)NC2CC2)cc1 | i
SMILES | Pf Dd2 inh
CCOC(=O)N1CCN(C(=O)CN(c2ccccc2F)S(=O)(=O)c2ccc(C)cc2)CC1 | -16%
CN(C)S(=O)(=O)N1CCCC(c2nnc(CN3CCCCC3)n2C)C1 (configuration not stated) | -19%
CN(Cc1ccccc1)C(=O)C[C@@H]1c2nc(NC(=O)CC(C)(C)C)sc2C[C@@H]2[C@](C)(CO)[C@H](O)CC[C@]21C | i
CC(=O)Nc1ccc(C(=O)N2CCC3(CC2)CN(C(=O)NC(C)C)Cc2ccccc2O3)cc1 | 13%
Cc1ccc(C2Cn3nnc(-c4noc(COc5ccc(F)cc5)n4)c3CO2)cc1 (configuration not stated) | -24%
COc1ccc(-c2cc(C(=O)Oc3cccc(C)c3)c3cc(C)ccc3n2)cc1 | 43%
Cc1ccc(-n2ncc(C(=O)NCc3ccccn3)c2C2CCN(C(=O)OC(C)(C)C)CC2)cc1C | -3%
COc1ccc(CN2C(=O)COC[C@H]2C(=O)NCC2CC2)c(OC)c1 | 2%
NC(=O)COc1ccc(C(=O)N[C@@H]2CN(Cc3ccccn3)CCC[C@H]2O)cc1 | -27%[44.1 µM]
COc1ccc(S(=O)(=O)N(CC(=O)NCc2ccccc2OC)c2ccc(C)cc2)cc1 | -20%
CC(C)c1noc(C2CCCN(Cc3ccccc3)CCC(=O)NCC2)n1 (configuration not stated) | 4.5µM*
CCC(=O)N1CCc2cc(Br)cc(S(=O)(=O)CCC(=O)NCCc3ccc(C)cc3)c21 | -13%
CC1=C(C(=O)Nc2ccc(C)cc2C)C(c2ccc(C(=O)O)cc2)n2nc(SCc3ccccc3)nc2N1 (configuration not stated) | -5%
COCCn1nnnc1C1CC2(CCOCC2)C(=O)N1Cc1cccnc1 (configuration not stated) | -10%
Cc1cnc(CC2CCN(S(=O)(=O)c3ccccc3)C2)n1C(C)C (configuration not stated) | 3.2µM*
COc1ccc(CN2CCC3(CC2)C(=NC2CCCC2)NC(=O)N3c2cc(F)cc(F)c2)cc1 | -12%
Cc1ncc(CO)c2c1Oc1nc(-c3ccc(Cl)cc3)nc(SCC(=O)N3CCCCC3)c1C2 | 3.2µM*
COc1ccc2c(c1)c(CN1CCC3(CC1)CC(O)CCO3)cn2C (configuration not stated) | -2%
CC(C)CN1CCOC[C@H](Oc2ccc(C(F)(F)F)cc2)C1 | i

Screening data from PubChem.
